# Measured values reported in PubChem BioAssay.
# Where “and” joins values, the source holds several entries; their conditions need not be identical. Equal entries are not always repeated. Calls of active or inactive are those of the source.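 Rule for the calls, unless noted: active = compounds whose cell count with miR-34 switched on is under 0.7 times the count with it off; inactive = the rest.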
# How the values were obtained:
# [1] = viability loss with induced miR-34 in A549 – imaging, A549 dox-inducible miR-34, nuclei and caspase counts, primary screen (AID 1347080); details: A549 miR-34 inducible, Hoechst nuclei count, 48 h
# [2] = MELAS cybrid and Rieske KO viability enhancers – cell-based, MELAS cybrids, Rieske KO mouse fibroblasts, CellTiter-Glo, primary screen (AID 1508586;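 active = mean z-score across replicates of 1.96 or higher in either the MELAS or the Rieske mutant cell line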;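 note: z relative to plate mean and SD of compound and empty wells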); details: low glucose
# [3] = stronger effect = lower value, cell number ratio, induced over uninduced
# [4] = measured here: relative caspase fold change +Dox/-Dox
# [5] = measured here: total cells with miR-34 induction, stronger effect = lower value
# [6] = measured here: total cells without miR-34 induction
# [7] = MELAS cybrid survival, CellTiter-Glo 48 h, stronger effect = higher value
# [8] = Rieske KO mouse fibroblast survival, CellTiter-Glo 72 h
# Note: test concentration not given here.
Structure (SMILES),"fold change [1, 3]","fold change [1, 4]","cell count [1, 5]","cell count [1, 6]","z-score [2, 7]","z-score [2, 8]"
O=C(Nc1ccccc1Br)NC1CCN(c2ccc(C(F)(F)F)cn2)C1 (stereo not given),0.944 (inactive),0.559,9350,9910,-0.215 (inactive),0.944
Nc1nc(=O)n(C2CSC(CO)O2)cc1F (stereo not given),0.88 (inactive),0.906,7840,8920,-0.288 (inactive),0.564
Cc1cc(N2CCOCC2)cc2[nH]c(-c3c(NCC(O)c4cccc(Cl)c4)cc[nH]c3=O)nc12 (stereo not given),1.08 (inactive),0.775,928,858,-0.143 (inactive),-0.73
CCCCC(F)(F)C(=O)CCC1C(O)CC(=O)C1CCCCCCC(=O)O (stereo not given),0.926 (inactive),0.726,8100,8740,0.0399 (inactive),-0.0235
Nc1nc(Cl)nc2c1ncn2C1OC(CO)C(O)C1F (stereo not given),1.03 (inactive),0.719,1700,1650,0.651 (inactive),-0.114
COc1ccc2cc1Oc1ccc(cc1)CC1c3cc(c(OC)cc3CCN1C)Oc1c(OC)c(OC)cc3c1C(C2)N(C)CC3 (stereo not given),0.908 (inactive),0.992,6590,7260,-0.603 (inactive),-0.273
C[C@H]1CC[C@H]2[C@@H](C)C(OC(=O)CCC(=O)O)O[C@H]3O[C@@]4(C)CC[C@@H]1[C@]32OO4 (stereo not given in full),0.953 (inactive),0.708,4220,4430,-0.298 (inactive),-0.0832
O=C(O[C@H]1CN2CCC1CC2)N1CCc2ccccc2C1c1ccccc1 (stereo not given in full),0.932 (inactive),0.636,6880,7380,-0.171 (inactive),0.000903
CC(=O)Nc1ccc(NC(=S)NC(=O)c2ccc(C(C)(C)C)cc2)cc1,1 (inactive) and 1.05 (inactive),1.21 and 0.561,1820 and 1680,1820 and 1600,-0.38 (inactive),0.0517
O=C1CC(=O)c2c(Cl)c(Cl)c(Cl)c(Cl)c21,1.01 (inactive),0.472,8430,8350,-0.354 (inactive),-0.295
COC1C=CC=C(C)C(=O)NC2=CC(=O)C(NCCN(C)C)=C(CC(C)CC(OC)C(O)C(C)C=C(C)C1OC(N)=O)C2=O (stereo not given),1.03 (inactive),1.2,1450,1410,2.44 (active),-2.5
CNCc1ccc(C)c(NC(=O)c2ccc(Nc3nc(-c4ccccc4)c4ccccc4n3)cc2)c1,0.989 (inactive),0.59,6570,6650,-0.615 (inactive),-0.107
CC1C[C@H]2[C@@H]3CCC4=CC(=O)C=C[C@]4(C)[C@@H]3C(=O)C[C@]2(C)[C@]1(O)C(=O)CO (stereo not given in full),1.57 (inactive),0.521,7500,4760,-0.4 (inactive),0.152
CCN(C)C(=O)Oc1cccc(C(C)N(C)C)c1 (stereo not given),0.91 (inactive),0.79,8110,8910,-0.173 (inactive),0.451
CC1C(=O)O[C@H]2C(O)C34C5CC(C(C)(C)C)C36C(O)C(=O)O[C@H]6O[C@]4(C(=O)O5)[C@@]12O (stereo not given in full),0.925 (inactive),1.45,7630,8250,-0.353 (inactive),-0.351
Cc1ccc(C(=O)NCCCCCC(=O)Nc2ccccc2N)cc1,0.986 (inactive),0.44,4890,4960,-0.614 (inactive),-2
CCOC(=O)O[C@@]1(C(=O)OCCl)CC[C@H]2[C@@H]3CCC4=CC(=O)C=C[C@]4(C)[C@@H]3C(O)C[C@@]21C (stereo not given in full),0.859 (inactive),1.25,5320,6190,-0.313 (inactive),-0.191
CC1OC(OCC2OC(Oc3c(-c4ccc(OCCO)c(OCCO)c4)oc4cc(OCCO)cc(O)c4c3=O)C(O)C(O)C2O)C(O)C(O)C1O (stereo not given),0.984 (inactive),0.465,7700,7830,-0.513 (inactive),-0.15
CCC(C)Nc1cc(C(=O)NC2CC3CCC(C2)N3c2ccc(C(=O)C3CC3)cn2)c(C)cc1C(N)=O (stereo not given),0.94 (inactive),0.437,2340,2490,2.2 (active),-1.06
CC1CN(CC(=O)Nc2ccc3c(c2)Cc2cccc(-c4cc(=O)cc(N5CCOCC5)o4)c2S3)CC(C)O1 (stereo not given),0.994 (inactive),1.1,5760,5800,2.51 (active),1.29
CC(NC(=O)Cc1cc(F)cc(F)c1)C(=O)NC(C(=O)OC(C)(C)C)c1ccccc1 (stereo not given),0.856 (inactive),0.819,7300,8530,-0.187 (inactive),0.801
CC1COC(Nc2ccc3ncnc(Nc4ccc(OCc5nccs5)c(Cl)c4)c3c2)=N1 (stereo not given),0.841 (inactive),0.704,6940,8260,0.156 (inactive),-0.466
O=C(C=Cc1ccccc1)NC(NC(=S)Nc1ccc(Cl)cc1)C(Cl)(Cl)Cl (stereo not given),0.995 (inactive),0.524,2510,2520,-0.431 (inactive),-0.459
CC1COCCN1c1cc(C2(S(C)(=O)=O)CC2)nc(-c2cccc3[nH]ccc23)n1 (stereo not given),0.703 (inactive),2.27,1950,2770,2.53 (active),-0.319
C=C1C(=O)OC2C1CCC(C)=CCC[C@@]1(C)OC21 (stereo not given in full),0.965 (inactive),0.646,8720,9040,0.936 (inactive),-0.281
COc1cc(CCC(C)=O)ccc1O,0.964 (inactive),0.351,7540,7830,-0.174 (inactive),-0.0455
CNC(=O)C(Cc1c[nH]c2ccccc12)NC(=O)C(CC(=O)NO)CC(C)C (stereo not given),0.883 (inactive),0.261,7640,8650,0.112 (inactive),0.643
COCC(=O)NCC=Cc1ccc2ncnc(Nc3ccc(Oc4ccc(C)nc4)c(C)c3)c2c1,0.862 (inactive),1.21,5970,6930,-0.531 (inactive),1.09
Cc1cc(Nc2cc(N3CCN(C)CC3)nc(C=Cc3ccccc3)n2)n[nH]1,1.29 (inactive),1.19,1120,872,1.43 (inactive),-2.06
O=C1c2c(O)cccc2[C@H]([C@@H]2OC(CO)C(O)C(O)C2O)c2cc(CO)cc(O)c21 (stereo not given in full),0.88 (inactive),0.843,8560,9720,-0.344 (inactive),-0.143
